Screens (PubChem)
An excerpt weighted towards active compounds, which were near 6.8% of everything screened.
Abs 340nm: absorbance at 340 nm. AID 708. compound absorbance at 340 nm, fold over control. 65,000 tested, under 10 active. fold change at 10 µM;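 active = at 10 µM dose, initial 340 nm absorbance at least 2 fold that of control wells; inactive = change under 2 fold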;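 note: initial absorbance extrapolated from kinetic A340 decline of NADH oxidation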
DPM-DC inhibit: blocks S. pneumoniae diphosphomevalonate decarboxylase. calls only at 10 µM. purified DPM-DC, PK/LDH coupled NADH fluorescence. 65,000 compounds, 0.49% hits;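 active = the 320 compounds with the highest percent inhibition in the single-dose primary screen, excluding strongly autofluorescent ones, cut at about 32% in these data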;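 note: kinetic rate of NADH fluorescence loss reporting ADP formed by the decarboxylase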
Spn PMK inh: inhibitors of Streptococcus pneumoniae phosphomevalonate kinase. inhibition, % at 10 µM. 65,000 compounds, 0.49% hits. purified PMK, PK/LDH-coupled NADH absorbance 340 nm. AID 539;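 active = top-ranked compounds by inhibition in the single 10 µM screen, taking a fixed number of the strongest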;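 note: 0% = full reaction with DMSO carrier and 100% = background rate without enzyme reaction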
NADH coupling: inhibitors of enzymes used to reach an NAD/NADH endpoint | coupled PK/LDH NADH assays, four targets | IC50, µM (series often up to 10 µM), for the others: top-dose inhibition | 65,000 compounds, 0.02% hits;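 active = single-dose screening hits from any of four coupled enzyme assays that gave an IC50 when retested across doses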;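 note: the DPM-DC format reads NADH fluorescence rather than 340 nm absorbance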
Spn MK inh: blocks S. pneumoniae mevalonate kinase; purified MK, PK/LDH-coupled NADH absorbance 340 nm; 65,000 compounds, 0.48% hits; inhibition, % at 10 µM;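 active = ranked among the strongest by inhibition in the single 10 µM screen, a fixed top-ranked set picked for dose follow-up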
Fluor 339 460: intrinsic fluorescence of library compounds, ex339/em460 – biochemical, MLSMR library, data from DPM-DC assay, artefact control, profiling panel. 65,000 compounds, 5.5% hits. compound autofluorescence, ex339/em460 nm, NADH buffer; hits give high values; 1 = no-compound wells, NADH background. fluorescence fold increase at 10 µM;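 active = at 10 µM, mean starting fluorescence two-fold or more over control wells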;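 note: signal is the first read of a kinetic run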
Numbers without * were called inactive; i = inactive; . = not tested or not shown; + = active, no number; [ ] = remark or other dose.

SMILES | Abs 340nm | DPM-DC inhibit | Spn PMK inh | NADH coupling | Spn MK inh | Fluor 339 460
Cc1ccc(-c2[nH]n3c(=O)c4c(nc3c2C)CCCC4)cc1 | 1.04 | i | 6.0 | 12.0% | 15.0 | 2.39*
Cc1onc(-c2ccccc2Cl)c1C(=O)Nc1cccc(-c2nc3ncccn3c2C)c1 | 1.02 | . | 12.0 | 6.0% | 0.0 | 5.18*
COc1ccc(C(CC(=O)NCCCN2CCOCC2)NS(=O)(=O)c2ccc(C)cc2)cc1 (centres undefined) | 1.05 | i | 1.0 | 1.0% | 1.0 | 1.1
CC(C)CN(CC(C)C)S(=O)(=O)N1CCC(C(=O)NC2CCCCCCC2)CC1 | 0.99 | i | 30.0* | 10.0% | 1.0 | 1.02
O=c1[nH]c2ccccc2n1CCCN1CCN(C(c2ccccc2)c2ccccc2)CC1 | 0.98 | i | 7.0 | 3.0% | 8.0 | 1.04
CC1(C)Cc2nc3sc4c(=O)[nH]cnc4c3cc2CS1 | 1.06 | + | 8.0 | 18.0% | 9.0 | 2.79*
O=c1c2ccc(-c3nnc4n3-c3ccccc3SC4)cc2nc2n1CCCCC2 | 0.99 | i | 5.0 | 2.0% | 0.0 | 1.04
COc1ccc2nc(N3CCC(O)CC3)c(C#N)cc2c1 | 0.99 | i | 21.0 | 20.0% | 10.0 | 2.87*
COC(=O)c1ccc(CSc2nc3scc(-c4cccs4)c3c(=O)[nH]2)o1 | 1.05 | i | 16.0 | 5.0% | 0.0 | 1.09
CC(=O)c1cccc(NC(=O)c2nccnc2C(=O)O)c1 | 1.05 | i | 16.0 | 6.0% | 1.0 | 1.01
COC(=O)c1ccc2[nH]c(C)cc(=O)c2c1 | 1.08 | . | 8.0 | 7.0% | 6.0 | 2.26*
COc1ccccc1-c1nc(C#N)c(NCc2ccc(F)cc2)o1 | 1.03 | . | 12.0 | 12.0% | 12.0 | 3.91*
c1ccc(OCCCc2nc(-c3ccccn3)no2)cc1 | 1.05 | i | 4.0 | 1.0% | 0.0 | 1.17
Cn1c2ccccc2c2ncn(CCCN3CCOCC3)c(=O)c21 | 1.01 | i | 8.0 | 6.0% | 1.0 | 2.39*
C=CCn1c(NCc2ccc3c(c2)OCO3)nc2ccccc21 | 1.01 | i | 17.0 | 6.0% | 0.0 | 1.07
COC(=O)c1ccccc1S(=O)(=O)N(Cc1ccco1)Cc1cc2cc(OC)ccc2[nH]c1=O | 1.03 | i | 15.0 | 15.0% | 10.0 | 2.13*
Cc1cccc(N(C)C(=O)c2cc3cc4ccc(C)cc4nc3o2)c1 | 1.05 | i | 9.0 | 3.0% | 4.0 | 1.44
Cc1ccc(-c2nc3ncccn3c2NC(=O)C2CC2)cc1 | 1.1 | . | 4.0 | 3.0% | 2.0 | 5.05*
CCOC(=O)c1ccc(COC(=O)c2cc3ccccc3oc2=O)o1 | 1.02 | i | 12.0 | 6.0% | 11.0 | 1.45
CSc1ncccc1C(=O)OCC(=O)NC(=O)NCCC(C)C | 1.02 | i | 5.0 | 3.0% | 5.0 | 1.11
COC(=O)c1c(C)cc(C)n2c1nc1ccccc12 | 1.02 | . | 20.0 | 16.0% | 12.0 | 3.53*
C#CCOc1nc(OCC#C)nc(OCC#C)n1 | 1.02 | i | 3.0 | 4.0% | 10.0 | 1.07
COc1cccc(-c2nnc3n2N=C(C(C)(C)C)CS3)c1 | 1.04 | i | 23.0 | 11.0% | 9.0 | 1.08
O=C(NCc1cccnc1)c1cc(S(=O)(=O)N2CCCCC2)ccc1Cl | 1.04 | i | 4.0 | 5.0% | 9.0 | 1.12
Cc1cccc(NC(=O)c2cc(N3CCOCC3)nc3ccccc23)c1 | 1.03 | i | 2.0 | 4.0% | 10.0 | 1.86
SMILES | Abs 340nm | DPM-DC inhibit | Spn PMK inh | NADH coupling | Spn MK inh | Fluor 339 460
O=c1c2cc(N3CCOCC3)ccc2[nH]c(=S)n1CCN1CCCC1 | 1.1 | i | 5.0 | 7.0% | 4.0 | 2.56*
CCOC(=O)c1ccccc1NC1OC(=O)c2ccccc21 (centres undefined) | 1.04 | . | 16.0 | 8.0% | 0.0 | 3.63*
Cc1sc2nc3c4ccccc4c(NCc4ccco4)nn3c(=O)c2c1C | 1.07 | . | 3.0 | 3.0% | 2.0 | 4.74*
CN1c2ccccc2-c2nc3ccccc3n2C1c1ccccn1 (centres undefined) | 1.07 | . | 0.0 | 4.0% | 7.0 | 2.24*
CS(=O)(=O)N(CCc1ccccc1)CC(=O)NCc1ccco1 | 1.04 | i | 6.0 | 4.0% | 6.0 | 1.1
CN(C)CCN(Cc1ccccc1)c1ccccn1 | 0.99 | i | 0.0 | 2.0% | 6.0 | 1.04
Cc1ccc(C2C(C#N)=C(N)Oc3nc(-c4ccccc4)[nH]c32)o1 (centres undefined) | 1 | i | 10.0 | 5.0% | 6.0 | 1.14
COC(=O)c1ccccc1NC(=O)c1ccc2c(c1)C(=O)N(Cc1ccco1)C2=O | 1.07 | + | 11.0 | 19.0% | 4.0 | 3.06*
Cc1ccc(S(=O)(=O)c2c(N)n(/N=C/c3ccco3)c3nc4ccccc4nc23)cc1 | 1.17 | i | 2.0 | 2.0% | 0.0 | 3.24*
O=c1[nH]c2ccccc2nc1C(F)(F)C(F)F | 1.05 | . | 4.0 | 5.0% | 6.0 | 2.13*
CC(=O)Nc1ccc(NC(=O)c2cc(C)nn2-c2ccccc2)cc1 | 0.98 | i | 1.0 | 3.0% | 4.0 | 1.01
Cc1nc2ccccn2c1/C(O)=C1\C(=O)C(=O)N(CCCn2ccnc2)C1c1ccncc1 (centres undefined) | 1.13 | i | 11.0 | 5.0% | 3.0 | 1.03
CC(NC(=O)Nc1ccc(O)cc1)(C(F)(F)F)C(F)(F)F | 1.02 | i | 4.0 | 1.0% | 0.0 | 1.09
CCOc1ccccc1NC(=O)CCC(=O)Nc1ccc2nc(N3CCN(C)CC3)cc(C)c2c1 | 1.07 | i | 14.0 | 6.0% | 0.0 | 3.8*
COc1ccccc1-c1cc(C(F)(F)F)nc(S(=O)(=O)CCCC(=O)N2CCOCC2)n1 | 1.1 | i | 3.0 | 8.0% | 2.0 | 1.4
COc1cc(S(=O)(=O)N2CCN(C)CC2)ccc1Cl | 0.98 | i | 6.0 | 5.0% | 9.0 | 1.05
Cc1cccc(NC(=O)c2cc(-c3ccco3)nc3ccccc23)n1 | 1.09 | . | 6.0 | 4.0% | 1.0 | 4.94*
COC(=O)c1ccc(C2C(C#N)=C(C)NC3=C2C(=O)CC(C)(C)C3)cc1 (centres undefined) | 1.04 | . | 3.0 | 4.0% | 5.0 | 4.7*
CCC1CC2(C)NC(=O)c3c(sc4c3CC(C)(C)OC4)N2C1=O (centres undefined) | 1.03 | . | 3.0 | 4.0% | 5.0 | 2.26*
O=C(Nc1ccc2oc(-c3ccccc3)nc2c1)c1cccnc1 | 1.04 | i | 11.0 | 8.0% | 12.0 | 1.3
Cc1cccc(CN(C)CCc2ccccn2)c1 | 1.09 | i | 0.0 | 15.0% | 44.0* | 1.15
COc1ccc(Nc2nc(C(=O)NCCCN3CCOCC3)cs2)cc1 | 0.94 | i | 14.0 | 7.0% | 8.0 | 1.08
CCOc1ccc2[nH]c(=O)c(CN(C(=O)N3CCOCC3)C3CC3)cc2c1 | 1.06 | . | 14.0 | 7.0% | 0.0 | 3.77*
CCn1c2ccccc2c2cc(C3C(C#N)=C(C)NC(C)=C3C#N)ccc21 | 1.04 | . | 7.0 | 6.0% | 5.0 | 4.75*
